# Data as given in PubChem BioAssay (NCATS).
# Where “and” joins values, the source holds several entries; their conditions need not be identical. Equal values may be shown once. Inconclusive results are not listed. A call without a number means that no potency is given here. The source holds several records for some structures; these can differ, active in one and inactive in another. Calls of active or inactive are those of the source. Unless noted, calls follow the shape of the dose curve; as a rule, active = well fitted curve in the direction sought with a large enough effect; inconclusive = small, poorly fitted or top-dose-only effect, or another doubt; inactive = no such curve, though single readings can be large; an effect the other way counts as inactive or inconclusive.
# Experiments:
# [1] = biological target: Calcium and integrin-binding protein 1 (Homo sapiens) (UniProt Q99828); assay: Primary qHTS for Identification of Calcium Integrin Binding Protein 1 (CIB1) Competitor (AID 1508620); also: potency is read from the fitted curve at half-maximal effect
# Calcium and integrin-binding protein 1 (Homo sapiens), sequence (Q99828 whole entry, looked up): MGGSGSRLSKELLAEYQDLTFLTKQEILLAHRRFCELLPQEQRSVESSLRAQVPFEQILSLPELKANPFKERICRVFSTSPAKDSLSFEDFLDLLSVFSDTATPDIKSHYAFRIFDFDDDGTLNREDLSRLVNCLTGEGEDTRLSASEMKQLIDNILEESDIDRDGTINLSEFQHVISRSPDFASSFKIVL
# Summary of the method: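 Fluorescence polarization competition: GST-tagged CIB1 (1 uM final) preincubated with compound 15 min at room temperature, then FITC-labelled alphaIIb peptide (100 nM final) added. After 15 min at room temperature, polarization read at Ex 480/Em 540.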
# [2] = Primary qHTS for small molecule stabilizers of the endoplasmic reticulum resident proteome: Secreted ER Calcium Modulated Protein (SERCaMP) assay (AID 1508630); also: potency is read from the fitted curve at half-maximal effect
# Summary of the method: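 The SH-SY5Y reporter protocol was run at 3 concentrations up to 38.3 uM (primary) or 11 concentrations (follow-up): 16 h compound, 100 nM thapsigargin for 4 h, then extracellular luciferase luminescence.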
# [3] = A High-Content qHTS Against Drug Library for the Identification of Small Molecules that Inhibit DYT1 Early Onset Primary Dystonia-Associated Cell Pathology (AID 1645839; calls by dose curve; also: potency is read from the fitted curve at half-maximal effect; as to % pathology change, negative = correction: series mostly up to about 46 µM)
# Summary of the method: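 Cells were seeded and left for 24 h, then dosed with compound alongside tetracycline induction of mutant EGFP-TorsinA. They were incubated for 48 h, fixed in 4% paraformaldehyde, permeabilized and imaged for mislocalization (%pathology) and cell count.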
# [4] = Counterscreen qHTS for small molecule stabilizers of the endoplasmic reticulum resident proteome: GLuc-NoTag assay (AID 1508627); also: potency is read from the fitted curve at half-maximal effect
# Summary of the method: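 Counterscreen line: SH-SY5Y-GLuc-NoTag. Seed, 5 h; compound, 19 h; thapsigargin 100 nM, 4 h; 37C/5% CO2. Readout: secreted GLuc luminescence, coelenterazine 0.07x final, no lysis.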
# [5] = Confirmatory qHTS for small molecule stabilizers of the endoplasmic reticulum resident proteome: Secreted ER Calcium Modulated Protein (SERCaMP) assay (AID 1508628); also: nearly all actives have a fitted effect of over 40% in size; also: potency is read from the fitted curve at half-maximal effect
# Summary of the method: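 GLuc-SERCaMP-expressing SH-SY5Y cells, pretreated 16 h with compound, are challenged with thapsigargin to empty ER calcium stores; after 4 h, coelenterazine is added directly to the medium and luminescence is imaged.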
# [6] = biological target: Cytochrome P450 2D6 (Homo sapiens) (UniProt P10635); assay: Cytochrome P450 family 2 subfamily D member 6 (CYP2D6) small molecule antagonists: luciferase biochemical (cell-free) qHTS assay (AID 1645840; active = well fitted curve in the direction sought with a large enough effect in the repeat runs; an effect the other way counts as inactive or inconclusive; also: nearly all actives have a fitted effect of over 55% in size; also: potency is read from the fitted curve at half-maximal effect)
# Cytochrome P450 2D6 (Homo sapiens), sequence (P10635 whole entry, looked up): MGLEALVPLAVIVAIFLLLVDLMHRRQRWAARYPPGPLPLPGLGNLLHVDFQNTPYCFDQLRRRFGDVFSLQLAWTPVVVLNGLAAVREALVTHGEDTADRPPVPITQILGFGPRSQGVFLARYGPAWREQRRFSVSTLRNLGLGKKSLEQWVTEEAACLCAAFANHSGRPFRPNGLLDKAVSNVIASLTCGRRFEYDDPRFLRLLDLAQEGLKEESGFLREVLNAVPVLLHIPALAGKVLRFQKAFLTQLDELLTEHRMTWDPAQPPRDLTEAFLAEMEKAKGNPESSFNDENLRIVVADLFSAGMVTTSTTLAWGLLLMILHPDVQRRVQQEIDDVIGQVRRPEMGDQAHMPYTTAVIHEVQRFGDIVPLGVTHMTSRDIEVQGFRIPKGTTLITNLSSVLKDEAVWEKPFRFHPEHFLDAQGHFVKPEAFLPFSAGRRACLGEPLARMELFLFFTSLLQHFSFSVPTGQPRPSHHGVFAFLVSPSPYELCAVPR
# Summary of the method: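 P450-Glo CYP2D6 system: proluciferin substrate converted by enzyme to luciferin, read by luminescence proportional to activity. Enzyme-substrate mix with compound 10 min at room temperature, then NADPH regeneration 1 h before detection reagent.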
# [7] = biological target: Cytochrome P450 2C9 (Homo sapiens) (UniProt P11712); assay: Cytochrome P450 family 2 subfamily C member 9 (CYP2C9) small molecule antagonists: luciferase biochemical (cell-free) qHTS assay (AID 1645842; active = well fitted curve in the direction sought with a large enough effect in the repeat runs; an effect the other way counts as inactive or inconclusive; also: nearly all actives have a fitted effect of over 55% in size; also: potency is read from the fitted curve at half-maximal effect)
# Cytochrome P450 2C9 (Homo sapiens), sequence (P11712 whole entry, looked up): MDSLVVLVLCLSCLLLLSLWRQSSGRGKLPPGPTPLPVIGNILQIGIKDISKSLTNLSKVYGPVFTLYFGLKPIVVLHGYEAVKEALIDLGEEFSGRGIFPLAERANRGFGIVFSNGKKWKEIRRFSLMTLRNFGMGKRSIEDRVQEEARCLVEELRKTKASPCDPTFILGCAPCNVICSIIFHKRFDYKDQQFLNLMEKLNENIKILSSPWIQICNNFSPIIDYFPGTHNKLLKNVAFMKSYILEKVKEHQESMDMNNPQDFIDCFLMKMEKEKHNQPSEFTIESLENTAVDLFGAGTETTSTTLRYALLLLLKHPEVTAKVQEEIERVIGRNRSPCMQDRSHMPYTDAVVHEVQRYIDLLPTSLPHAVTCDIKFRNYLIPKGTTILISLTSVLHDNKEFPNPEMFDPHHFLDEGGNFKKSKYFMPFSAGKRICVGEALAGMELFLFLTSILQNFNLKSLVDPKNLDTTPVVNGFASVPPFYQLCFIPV
# Summary of the method: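 P450-Glo CYP2C9 system: proluciferin substrate with enzyme in mix containing 0.4% BSA, 10 min at room temperature, then NADPH regeneration solution added and incubated 1 h at 37C. Detection reagent stopped reaction; luminescence read after 20 min as RLU.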
# Papain (Carica papaya) = Papain (Carica papaya) (UniProt P00784); assay: Primary qHTS assay for inhibitors of the protease papain (AID 1645873);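 also: papain turnover of Z-FR-AMC read as the AMC fluorescence gain over 10 min; series mostly up to about 50 µM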
# Papain (Carica papaya), sequence (P00784 whole entry, looked up): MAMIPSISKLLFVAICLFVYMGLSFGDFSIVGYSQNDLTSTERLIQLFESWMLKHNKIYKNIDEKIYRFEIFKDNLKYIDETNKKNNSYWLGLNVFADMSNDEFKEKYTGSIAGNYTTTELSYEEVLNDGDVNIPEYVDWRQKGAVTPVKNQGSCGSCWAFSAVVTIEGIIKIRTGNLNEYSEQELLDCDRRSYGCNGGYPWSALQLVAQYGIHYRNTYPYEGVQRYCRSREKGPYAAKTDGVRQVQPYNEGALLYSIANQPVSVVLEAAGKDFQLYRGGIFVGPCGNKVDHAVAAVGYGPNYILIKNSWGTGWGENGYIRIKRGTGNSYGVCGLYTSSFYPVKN
# [8] = Cell Viability qHTS for small molecule stabilizers of the endoplasmic reticulum resident proteome (AID 1508629); settings: cell viability counter-screen, 100 nM thapsigargin for final 4 h;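 also: compound exposure about 46 h in total before the viability read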; also: potency is read from the fitted curve at half-maximal effect;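 as to max response: human SH-SY5Y neuroblastoma cells carrying the GLuc-SERCaMP reporter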
# [9] = biological target: Cytochrome P450 3A4 (Homo sapiens) (UniProt P08684); assay: Cytochrome P450 family 3 subfamily A member 4 (CYP3A4) small molecule antagonists: luciferase qHTS assay (AID 1645841; active = well fitted curve in the direction sought with a large enough effect in the repeat runs; an effect the other way counts as inactive or inconclusive; also: nearly all actives have a fitted effect of over 45% in size)
# Cytochrome P450 3A4 (Homo sapiens), sequence (P08684 whole entry, looked up): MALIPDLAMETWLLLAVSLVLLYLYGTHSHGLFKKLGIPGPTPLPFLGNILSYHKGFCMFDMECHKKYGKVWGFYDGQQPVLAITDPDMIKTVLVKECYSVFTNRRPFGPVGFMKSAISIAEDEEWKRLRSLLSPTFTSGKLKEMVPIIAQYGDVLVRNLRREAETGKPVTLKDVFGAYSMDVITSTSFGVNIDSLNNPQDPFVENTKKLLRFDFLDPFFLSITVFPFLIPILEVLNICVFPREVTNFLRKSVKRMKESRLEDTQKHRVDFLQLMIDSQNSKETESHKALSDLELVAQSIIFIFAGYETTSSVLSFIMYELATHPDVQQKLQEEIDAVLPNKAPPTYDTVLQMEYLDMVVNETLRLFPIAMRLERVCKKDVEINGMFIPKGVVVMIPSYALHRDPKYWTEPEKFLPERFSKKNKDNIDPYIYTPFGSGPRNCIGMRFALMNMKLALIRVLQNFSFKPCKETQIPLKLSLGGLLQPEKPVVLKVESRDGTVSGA
# Summary of the method: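 P450-Glo CYP3A4 enzyme with proluciferin substrate preincubated 10 min with compound at room temperature, then NADPH regeneration 1 h. Luciferin detection reagent added for 20 min; luminescence recorded. Ketoconazole positive control.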
smiles,measurement,setting,value
C[Se]CCC(N)C(=O)O (stereo not drawn),Potency,[1],inactive
same,Potency,[2],inactive
OC(CN1CCN(c2cccc(Cl)c2)CC1)C(c1ccccc1)c1ccccc1 (stereo not drawn),Potency,[1],inactive
same,Potency,[2],inactive
COC(=O)N[C@H](C(=O)N[C@@H](Cc1ccccc1)[C@@H](O)CN(Cc1ccc(-c2ccccn2)cc1)NC(=O)[C@@H](NC(=O)OC)C(C)(C)C)C(C)(C)C,Potency,[1],inactive
same,Potency,[2],inactive
same,Potency,[3],inactive
CCN(CC)C(=S)SSC(=S)N(CC)CC,Potency,[1],44.7 µM (active)
same,Potency,[4],28.2 µM (active)
same,Potency,[5],inactive
same,Potency,[2],inactive
same,Potency,[3],10 µM (active)
same,Potency,[6],inactive
same,Potency,[7],7.7 µM (active) and 7.76 µM (active)
same,Potency,Papain (Carica papaya),inactive
O=C1CCc2ccc(OCCCCN3CCN(c4cccc(Cl)c4Cl)CC3)cc2N1,Potency,[1],inactive
same,Potency,[2],inactive
Cc1c(C(=O)NN2CCCCC2)nn(-c2ccc(Cl)cc2Cl)c1-c1ccc(Cl)cc1,Potency,[1],inactive
same,Potency,[2],inactive
COC(=O)C1=C(C)NC(C)=C(C(=O)OC(C)C)C1c1cccc2nonc12 (stereo not drawn),Potency,[1],inactive
same,Potency,[2],inactive
CC(C)[N+]1(C)[C@@H]2CC[C@H]1CC(OC(=O)C(CO)c1ccccc1)C2 (stereo partly drawn),Potency,[1],inactive
CNC[C@@H](O)[C@@H](O)[C@H](O)[C@H](O)CO,Potency,[1],inactive
same,Potency,[2],inactive
CC1(C)CCC(C)(C)c2cc(NC(=O)c3ccc(C(=O)O)cc3)ccc21,Potency,[1],inactive
same,Potency,[4],inactive
same,Potency,[2],inactive
same,Potency,[6],inactive
same,Potency,[7],inactive
O=c1c(O)c(-c2cc(O)c(O)c(O)c2)oc2cc(O)cc(O)c12,Potency,[1],inactive
same,Potency,[2],inactive
O=C1NC(=O)C(c2ccccc2[N+](=O)[O-])=C1Nc1ccc(O)c(Cl)c1,Potency,[1],inactive
same,Potency,[2],inactive
NS(=O)(=O)c1cc(C(=O)O)c(NCc2ccco2)cc1Cl,Potency,[1],inactive
same,Potency,[2],inactive
same,Potency,[3],inactive
O=C(O)c1cc(=O)c2c(OCC(O)COc3cccc4oc(C(=O)O)cc(=O)c34)cccc2o1,Potency,[1],inactive
same,Potency,[4],inactive
same,Potency,[5],inactive
same,max response,[8],17.9% (inactive)
same,Potency,[2],inactive
same,Potency,[3],inactive
same,Potency,[6],inactive
same,Potency,[7],inactive
COC(=O)C1=C(C)NC(C)=C(C(=O)OCCCN2CCC(c3ccccc3)(c3ccccc3)CC2)C1c1cccc([N+](=O)[O-])c1 (stereo not drawn),Potency,[1],inactive
same,Potency,[4],39.8 µM (active)
same,Potency,[8],28.2 µM (active)
same,Potency,[2],inactive
Cc1cccc(-c2[nH]ncc2-c2ccc3ncccc3n2)n1,Potency,[1],inactive
same,Potency,[2],inactive
CN1CCC(=C2c3ccccc3CCc3sccc32)CC1,Potency,[1],inactive
same,Potency,[4],inactive
same,Potency,[5],25.1 µM (active)
same,Potency,[6],1.1 µM (active)
same,Potency,[7],inactive
O=C(O)c1cn(-c2ccc(F)cc2)c2cc(N3CCNCC3)c(F)cc2c1=O,Potency,[1],inactive
same,Potency,[4],inactive
same,max response,[8],19.2% (inactive) and 20.4% (inactive)
same,Potency,[2],inactive
same,Potency,[3],inactive
same,Potency,[6],inactive
same,outcome,[9],inactive
same,Potency,[7],inactive
CC(C)(S)[C@@H](N)C(=O)O,Potency,[1],inactive
Cc1cccc(C)c1OCC(=O)N[C@@H](Cc1ccccc1)[C@@H](O)C[C@H](Cc1ccccc1)NC(=O)[C@H](C(C)C)N1CCCNC1=O,Potency,[1],inactive
same,Potency,[4],39.8 µM (active)
same,max response,[8],-5.9% (inactive)
same,Potency,[6],13.8 µM (active)
same,Potency,[7],17.4 µM (active)
Cc1cccc(C#Cc2ccccc2)n1,Potency,[1],inactive
same,Potency,[2],inactive
CCN(CCO)CCCC(C)Nc1ccnc2cc(Cl)ccc12 (stereo not drawn),Potency,[1],inactive
same,Potency,[2],inactive
same,"% pathology change, negative = correction",[3],-8.74% [at 4.63 µM] (inactive)
O=C(O)c1cccc(-c2noc(-c3ccccc3F)n2)c1,Potency,[1],inactive
same,Potency,[4],inactive
same,Potency,[5],inactive
same,Potency,[3],inactive
same,Potency,[6],1.55 µM (active)
same,Potency,[7],1.55 µM (active)
Cc1cc(O)c2c(c1)C(=O)c1cc(O)cc(O)c1C2=O,Potency,[1],inactive
same,Potency,[5],14.1 µM (active)
same,Potency,Papain (Carica papaya),inactive
CN(C)c1ccc(O)c2c1C[C@H]1C[C@H]3[C@H](N(C)C)C(=O)C(C(N)=O)=C(O)[C@@]3(O)C(=O)C1=C2O,Potency,[1],inactive
same,Potency,[4],inactive
same,Potency,[5],inactive
same,max response,[8],11.6% (inactive)
same,Potency,[2],inactive and 31.6 µM (active)
same,Potency,[6],inactive
same,outcome,[9],inactive
same,Potency,[7],inactive
CC(=O)O[C@H]1C(=O)[C@@]2(C)C([C@H](OC(=O)c3ccccc3)[C@]3(O)C[C@H](OC(=O)[C@H](O)[C@@H](NC(=O)c4ccccc4)c4ccccc4)C(C)=C1C3(C)C)[C@]1(OC(C)=O)CO[C@@H]1C[C@@H]2O (stereo partly drawn),Potency,[1],inactive
same,Potency,[2],inactive
COc1cc2c(cc1OC)C1CC(=O)C(CC(C)C)CN1CC2 (stereo not drawn),Potency,[1],inactive
same,Potency,[2],inactive
CN(C)CCc1c[nH]c2ccc(Cn3cncn3)cc12,Potency,[1],inactive
same,Potency,[2],inactive
O=C(CS(=O)Cc1ccco1)NCC=CCOc1cc(CN2CCCCC2)ccn1 (stereo not drawn),Potency,[1],inactive
